Assay results published in PubChem BioAssay (NCI).
About 83,000 compounds went through this panel and 20% of them were active in at least one assay; those are over-represented in the sample as a whole.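 Assay: single dose, 48 h. Readout: percent growth (0 = no net growth; negative = cell death). Active: <10.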 Activity calls are given as the source filed them.

What follows are compounds tested on U251 CNS (assay: NCI-60 one-dose screen, 48 h (100 = growth as untreated, 0 = no growth, -100 = all killed)). Details: 10 µM unless noted.

Question: Which growth does the source give for CC(=O)Nc1ccc2c(c1)c(NC(C)=O)nn2C(=O)Nc1ccc(Cc2ccccc2)cc1 here?
Answer: 69.5% (inactive)

Question: For Cc1ccc2c(c1)O/C(=C\c1cccc(OCC(=O)c3ccccc3)c1)C2=O, which growth is on record?
Answer: 96.5% (inactive)

Question: For Nc1nc(SCc2ccccc2)c2ncn(C3CCCC3)c2n1, which growth is on record?
Answer: -25.9% (active)

Question: Which growth does the source give for Cn1c2ccccc2c2c3c(c4c5ccccc5n(CCCCCC#N)c4c21)C(=O)N(O)C3=O here?
Answer: 12.8% (inactive)

Question: Which growth does the source give for CCN(CC)Cc1cc(Nc2c3ccc(Cl)cc3nc3c(C)cccc23)ccc1O here?
Answer: -62.4% (active)

Question: With CS(=O)(=O)c1ccc(-c2cnc3ccc(-c4cccc(S(C)(=O)=O)c4)nn23)cc1 as the compound, how does the growth read?
Answer: 46.3% (inactive)

Question: How did the growth turn out when COc1ccc(CCN2CCCn3c2nc2ccccc2c3=O)cc1 was run?
Answer: 29% (inactive)

Question: For CC#CC#Cc1cccc(=O)o1, which growth is on record?
Answer: 75.1% (inactive)

Question: How did the growth turn out when c1ccc2c(Nc3cccc4ccccc34)cccc2c1 was run?
Answer: 32.1% (inactive)

Question: For c1ccc(CSc2ncnc3nc[nH]c23)nc1, which growth is on record?
Answer: 113% (inactive)

Question: With O=C(O)c1cccnc1Br as the compound, how does the growth read?
Answer: 97.9% (inactive)

Question: COc1ccc(-c2cc(-c3cccnc3)nc3sc4c(=O)n(-c5ccc(C)cc5)cnc4c23)cc1OC was tested. Which growth did it give?
Answer: 103% (inactive)

Question: With CNC(=O)c1cc(Oc2ccc3nc(NC(=O)Nc4ccc(CN5CCOCC5)c(C(F)(F)F)c4)sc3c2)ccn1 as the compound, how does the growth read?
Answer: 22.2% (inactive)

Question: With CCN(CC)CCCC(C)NCCCNc1cccc2cccnc12 (stereo not drawn) as the compound, how does the growth read?
Answer: 91.4% (inactive)

Question: How did the growth turn out when CCCCN(CCCC)Cc1c(C)[nH]c2cc(OC)ccc2c1=O was run?
Answer: 98.5% (inactive)

Question: For O=C1C[C@H](Sc2nc(-c3ccc(F)cc3)cc(C(F)(F)F)n2)[C@H]2CO[C@@H]1O2, which growth is on record?
Answer: 98.9% (inactive)

Question: Which growth does the source give for CCCCOc1ccc(NC(=O)n2nc(NC(C)=O)c3cc(NC(C)=O)ccc32)cc1 here?
Answer: 96.2% (inactive)

Question: Which growth does the source give for CSc1ncnc2c1ncn2C1CCCO1 (stereo not drawn) here?
Answer: 103% (inactive)

Question: With Oc1ccccc1N=Cc1c(O)ccc2ccccc12 as the compound, how does the growth read?
Answer: 83.3% (inactive)

Question: For Cn1c2ccccc2c2c3[nH]c(=O)[nH]c(=O)c3c3c4ccccc4n(C)c3c21, which growth is on record?
Answer: 21.9% (inactive)

Question: For CCOC(=O)c1c2ncccc2n2c(=O)n(-c3ccc(Cl)cc3)nnc12, which growth is on record?
Answer: 95.1% (inactive)

Question: For O=C(COc1cccc(/C=C2/Oc3ccccc3C2=O)c1)Nc1nccs1, which growth is on record?
Answer: 89.4% (inactive)

Question: Which growth does the source give for NS(=O)(=O)c1ccc(Nc2nc3n[nH]c(Nc4ccccc4)c3c(=O)[nH]2)cc1 here?
Answer: 101% (inactive)

Question: With OCCNCCNc1c2ccccc2nc2ccccc12 as the compound, how does the growth read?
Answer: 55.3% (inactive)

Question: With COc1ccc(OCC(=O)Nc2ccc(-c3nc4ccccc4s3)cc2C)cc1 as the compound, how does the growth read?
Answer: 96.2% (inactive)

Question: With CCCCNP1(NCCCC)=NP(NCCCC)(NCCCC)=NP(NCCCC)(NCCCC)=NP(NCCCC)(NCCCC)=N1 as the compound, how does the growth read?
Answer: 11% (inactive)

Question: How did the growth turn out when COCCCN=C(N)c1ccc(NC(=O)c2ccc(C(=O)Nc3ccc(C(N)=NCCCOC)cc3)cc2)cc1 was run?
Answer: 99.1% (inactive)

Question: How did the growth turn out when Cn1c2ccccc2c2c3c(c4c5ccccc5[nH]c4c21)C(=O)N(N)C3=O was run?
Answer: 37.3% (inactive)

Question: CCN(CC)Cc1cc(Nc2c3ccccc3nc3cc(Cl)ccc23)ccc1O was tested. Which growth did it give?
Answer: -51.6% (active)

Question: How did the growth turn out when COc1nc2c(cc1S(=O)(=O)c1ccccc1)CCc1c-2cnn1-c1ccc(Cl)cc1 was run?
Answer: 92.1% (inactive)

Question: CN(CC(=O)N(Cc1ccc(C2CCCCC2)cc1)c1ccc(C(=O)NO)cc1)S(=O)(=O)c1c(F)c(F)c(F)c(F)c1F was tested. Which growth did it give?
Answer: 48.8% (inactive)

Question: How did the growth turn out when COc1cc(-c2nc3ccccc3s2)ccc1NC(=O)COc1ccc(Cl)cc1 was run?
Answer: 41.9% (inactive)

Question: How did the growth turn out when CSc1[nH]c2ncnc(N)c2c1C#N was run?
Answer: 107% (inactive)

Question: How did the growth turn out when O=C1Nc2c(ccc(Cl)c2Cl)/C1=C/c1cc(Br)c(O)c(Br)c1 was run?
Answer: 66.2% (inactive)

Question: With NS(=O)(=O)N(c1cc(C(F)(F)F)cc(C(F)(F)F)c1)C1CCN(Cc2ccc(F)cc2)CC1 as the compound, how does the growth read?
Answer: 59.8% (inactive)

Question: COc1nc2c(cc1S(=O)(=O)c1ccccc1)CCc1c-2cnn1Cc1ccccc1 was tested. Which growth did it give?
Answer: 48.1% (inactive)

Question: With CN1CCN(Cc2ccc(NC(=O)c3[nH]ncc3Nc3ccnc4ccsc34)cc2)CC1 as the compound, how does the growth read?
Answer: 29.2% (inactive)

Question: CC1(C)CC(C(=O)OCCCCCCCCCCC[P+](c2ccccc2)(c2ccccc2)c2ccccc2)C(C)(C)N1O (stereo not drawn) was tested. Which growth did it give?
Answer: 110% (inactive)

Question: For C=CC[N+]1(CC)CCN=C1CCCCCCCCCCCCCCCCC (stereo not drawn), which growth is on record?
Answer: -100% (active)

The compounds below were run on PC-3 prostate in the same assay as above. Details: 10 µM unless noted.

Question: How did the growth turn out when CC(=O)Nc1ccc2c(c1)c(NC(C)=O)nn2C(=O)Nc1ccc(Cc2ccccc2)cc1 was run?
Answer: 63.5% (inactive)

Question: With Cc1ccc2c(c1)O/C(=C\c1cccc(OCC(=O)c3ccccc3)c1)C2=O as the compound, how does the growth read?
Answer: 358% (inactive)

Question: Nc1nc(SCc2ccccc2)c2ncn(C3CCCC3)c2n1 was tested. Which growth did it give?
Answer: 83.2% (inactive)

Question: For Cn1c2ccccc2c2c3c(c4c5ccccc5n(CCCCCC#N)c4c21)C(=O)N(O)C3=O, which growth is on record?
Answer: 24.3% (inactive)

Question: For CCN(CC)Cc1cc(Nc2c3ccc(Cl)cc3nc3c(C)cccc23)ccc1O, which growth is on record?
Answer: -48.9% (active)

Question: Which growth does the source give for CS(=O)(=O)c1ccc(-c2cnc3ccc(-c4cccc(S(C)(=O)=O)c4)nn23)cc1 here?
Answer: 37.6% (inactive)

Question: For COc1ccc(CCN2CCCn3c2nc2ccccc2c3=O)cc1, which growth is on record?
Answer: 42% (inactive)

Question: Which growth does the source give for CC#CC#Cc1cccc(=O)o1 here?
Answer: 78.6% (inactive)

Question: Which growth does the source give for c1ccc2c(Nc3cccc4ccccc34)cccc2c1 here?
Answer: 65.2% (inactive)

Question: How did the growth turn out when c1ccc(CSc2ncnc3nc[nH]c23)nc1 was run?
Answer: 112% (inactive)

Question: Which growth does the source give for O=C(O)c1cccnc1Br here?
Answer: 108% (inactive)

Question: For COc1ccc(-c2cc(-c3cccnc3)nc3sc4c(=O)n(-c5ccc(C)cc5)cnc4c23)cc1OC, which growth is on record?
Answer: 91.2% (inactive)

Question: Which growth does the source give for CNC(=O)c1cc(Oc2ccc3nc(NC(=O)Nc4ccc(CN5CCOCC5)c(C(F)(F)F)c4)sc3c2)ccn1 here?
Answer: 8.35% (active)

Question: CCN(CC)CCCC(C)NCCCNc1cccc2cccnc12 (stereo not drawn) was tested. Which growth did it give?
Answer: 87.3% (inactive)

Question: With CCCCN(CCCC)Cc1c(C)[nH]c2cc(OC)ccc2c1=O as the compound, how does the growth read?
Answer: 85.2% (inactive)

Question: O=C1C[C@H](Sc2nc(-c3ccc(F)cc3)cc(C(F)(F)F)n2)[C@H]2CO[C@@H]1O2 was tested. Which growth did it give?
Answer: 96.2% (inactive)

Question: How did the growth turn out when CCCCOc1ccc(NC(=O)n2nc(NC(C)=O)c3cc(NC(C)=O)ccc32)cc1 was run?
Answer: 76.6% (inactive)

Question: CSc1ncnc2c1ncn2C1CCCO1 (stereo not drawn) was tested. Which growth did it give?
Answer: 106% (inactive)

Question: Which growth does the source give for Oc1ccccc1N=Cc1c(O)ccc2ccccc12 here?
Answer: 61.3% (inactive)

Question: Which growth does the source give for Cn1c2ccccc2c2c3[nH]c(=O)[nH]c(=O)c3c3c4ccccc4n(C)c3c21 here?
Answer: 41.1% (inactive)

Question: CCOC(=O)c1c2ncccc2n2c(=O)n(-c3ccc(Cl)cc3)nnc12 was tested. Which growth did it give?
Answer: 95.6% (inactive)

Question: With O=C(COc1cccc(/C=C2/Oc3ccccc3C2=O)c1)Nc1nccs1 as the compound, how does the growth read?
Answer: 14.6% (inactive)

Question: Which growth does the source give for NS(=O)(=O)c1ccc(Nc2nc3n[nH]c(Nc4ccccc4)c3c(=O)[nH]2)cc1 here?
Answer: 92.1% (inactive)

Question: For OCCNCCNc1c2ccccc2nc2ccccc12, which growth is on record?
Answer: 87.5% (inactive)

Question: Which growth does the source give for COc1ccc(OCC(=O)Nc2ccc(-c3nc4ccccc4s3)cc2C)cc1 here?
Answer: 75.9% (inactive)

Question: With CCCCNP1(NCCCC)=NP(NCCCC)(NCCCC)=NP(NCCCC)(NCCCC)=NP(NCCCC)(NCCCC)=N1 as the compound, how does the growth read?
Answer: -6.45% (active)

Question: With COCCCN=C(N)c1ccc(NC(=O)c2ccc(C(=O)Nc3ccc(C(N)=NCCCOC)cc3)cc2)cc1 as the compound, how does the growth read?
Answer: 125% (inactive)

Question: For Cn1c2ccccc2c2c3c(c4c5ccccc5[nH]c4c21)C(=O)N(N)C3=O, which growth is on record?
Answer: 59.6% (inactive)

Question: How did the growth turn out when CCN(CC)Cc1cc(Nc2c3ccccc3nc3cc(Cl)ccc23)ccc1O was run?
Answer: -41.5% (active)

Question: COc1nc2c(cc1S(=O)(=O)c1ccccc1)CCc1c-2cnn1-c1ccc(Cl)cc1 was tested. Which growth did it give?
Answer: 88.2% (inactive)

Question: How did the growth turn out when CN(CC(=O)N(Cc1ccc(C2CCCCC2)cc1)c1ccc(C(=O)NO)cc1)S(=O)(=O)c1c(F)c(F)c(F)c(F)c1F was run?
Answer: 88.1% (inactive)

Question: How did the growth turn out when COc1cc(-c2nc3ccccc3s2)ccc1NC(=O)COc1ccc(Cl)cc1 was run?
Answer: 49.8% (inactive)

Question: CSc1[nH]c2ncnc(N)c2c1C#N was tested. Which growth did it give?
Answer: 110% (inactive)

Question: Which growth does the source give for O=C1Nc2c(ccc(Cl)c2Cl)/C1=C/c1cc(Br)c(O)c(Br)c1 here?
Answer: 59.4% (inactive)

Question: How did the growth turn out when NS(=O)(=O)N(c1cc(C(F)(F)F)cc(C(F)(F)F)c1)C1CCN(Cc2ccc(F)cc2)CC1 was run?
Answer: 34.2% (inactive)

Question: For COc1nc2c(cc1S(=O)(=O)c1ccccc1)CCc1c-2cnn1Cc1ccccc1, which growth is on record?
Answer: 38.3% (inactive)

Question: For CN1CCN(Cc2ccc(NC(=O)c3[nH]ncc3Nc3ccnc4ccsc34)cc2)CC1, which growth is on record?
Answer: 34% (inactive)

Question: CC1(C)CC(C(=O)OCCCCCCCCCCC[P+](c2ccccc2)(c2ccccc2)c2ccccc2)C(C)(C)N1O (stereo not drawn) was tested. Which growth did it give?
Answer: -70.1% (active)

Question: For C=CC[N+]1(CC)CCN=C1CCCCCCCCCCCCCCCCC (stereo not drawn), which growth is on record?
Answer: -68.6% (active)
